Consider 34 compounds from PubChem BioAssay (Tox21).

Calls of active or inactive are those of the source. Entries that show only a call come without a potency. The call rests on the fitted dose curve; in most records, active means well fitted curve in the direction sought with a large enough effect in the repeat runs; inconclusive means weak or mixed curves; inactive means flat fitted curve, though single readings scatter.

The nature of the test: qHTS assay to test for compound auto fluorescence at 535 nm (green) in HEK293 cells (AID 720680). The settings on record: green autofluorescence 485/535 nm; series mostly up to 46 µM. (In general: qHTS replaces the single test concentration by a dilution series.)
For the compound `CC(C)(C)CC(C)(C)c1cc(Cc2cc(C(C)(C)CC(C)(C)C)cc(-n3nc4ccccc4n3)c2O)c(O)c(-n2nc3ccccc3n2)c1`, the Potency result is “inactive”.

With `CCCC(=O)N1CCCN(c2nc(N)c3cc(OC)c(OC)cc3n2)CC1`, the Potency result is “inactive”.

On to `COCC1=C(C(=O)OC(C)OC(=O)OC(C)C)N2C(=O)[C@@H](NC(=O)/C(=N\OC)c3csc(N)n3)[C@H]2SC1` (some centres undefined), for which the Potency entry was “inactive”.

With `CN1CCC(OC(=O)C(Oc2ccc(Cl)cc2)Oc2ccc(Cl)cc2)CC1`, the Potency entry was “inactive”.

For the compound `CC(C)[C@@H](C)/C=C/[C@@H](C)[C@H]1CC[C@H]2/C(=C/C=C3\C[C@@H](O)CC[C@@H]3C)CCC[C@]12C`, the Potency result was “inactive”.

In the case of `O=C1c2ccccc2C(=O)C1c1ccc(Cl)cc1`, the Potency entry was “inactive”.

On to `O=C(CCCN1CCC(n2c(=S)[nH]c3ccccc32)CC1)c1ccc(F)cc1`, for which the Potency entry was “inactive”.

`CC1(C)[C@@H]2CC[C@@]1(C)[C@H](OC(=O)CSC#N)C2`: the Potency entry was “inactive”.

As to `CN1CCC(CN2c3ccccc3Sc3ccccc32)C1` (centres undefined), the Potency result was “inactive”.

With `CC(C)Cc1ccc([C@@H](C)C(=O)NS(C)(=O)=O)cc1`, the Potency result was “inactive”.

In the case of `CC(C)N1CCN(c2ccc(OC[C@H]3CO[C@](Cn4cncn4)(c4ccc(Cl)cc4Cl)O3)cc2)CC1`, the Potency result was “inactive”.

Turning to `Cc1ccc(C2(O)CCN(CCCC(=O)c3ccc(F)cc3)CC2)cc1`, the Potency result was “inactive”.

With `CCN(CC)CCOCCOC(=O)C(CC)(CC)c1ccccc1`, the Potency result is “inactive”.

Take `CCC(=O)c1ccc2c(c1)N(CCCN1CCN(CCO)CC1)c1ccccc1S2`: the Potency result is “inactive”.

Take `O=S(O)CNc1ccc(S(=O)(=O)c2ccc(NCS(=O)O)cc2)cc1`: the Potency entry was “inactive”.

In the case of `CCCCCCCCCCCCCCCCOCCOCCOCCOCCOCCOCCOCCOCCOCCOCCOCCOCCOCCOCCOCCOCCOCCOCCOCCOCCO`, the Potency entry is “inactive”.

As to `S=C1SCN(Cc2ccccc2)CN1Cc1ccccc1`, the Potency result was “inactive”.

For `CC(C)CCCC(C)NC(C)C` (centres undefined), the Potency entry is “inactive”.

As for `CC[C@H]1OC(=O)[C@H](C)[C@@H](O[C@H]2C[C@@](C)(OC)[C@@H](O)[C@H](C)O2)[C@H](C)[C@@H](O[C@@H]2O[C@H](C)C[C@H](N(C)C)[C@H]2O)[C@](C)(O)C[C@@H](C)[C@@H]2N[C@@H](COCCOC)O[C@@H]([C@H]2C)[C@]1(C)O`, the Potency entry is “inactive”.

Take `C[C@H](CCCC(C)(C)O)[C@H]1CC[C@H]2[C@@H]3CC=C4C[C@@H](O)CC[C@]4(C)[C@H]3CC[C@]12C`: the Potency entry was “inactive”.

On to `COc1ccc(/C=C/C(=O)OCCC(C)C)cc1`, for which the Potency entry is “inactive”.

With `O=C(NNCNNC(=O)c1ccncc1)c1ccncc1`, the Potency result is “inactive”.

Consider `Cc1ccccc1`, for which the Potency result was “inactive”.

For the compound `C=C1C(=C/C=C2\CCC[C@]3(C)[C@@H]([C@H](C)/C=C/[C@H](C)C(C)C)CC[C@@H]23)C[C@@H](O)C[C@@H]1O`, the Potency entry is “inactive”.

Take `CC[C@H](C)[C@H]1O[C@]2(CC[C@@H]1C)C[C@@H]1C[C@@H](C/C=C(\C)[C@@H](O[C@H]3C[C@H](OC)[C@@H](O[C@H]4C[C@H](OC)[C@@H](O)[C@H](C)O4)[C@H](C)O3)[C@@H](C)/C=C/C=C3\CO[C@@H]4[C@H](O)C(C)=C[C@@H](C(=O)O1)[C@]34O)O2`: the Potency result was “inactive”.

Consider `O=C(O)[C@@H](O)[C@H](O)[C@H](O)[C@@H](O)C(=O)O` (tested in a mixture with another compound), for which the Potency result is “inactive”.

For `CCCCC[C@H](O)/C=C/[C@H]1[C@H](O)CC(=O)[C@@H]1CCCCCCC(=O)O`, the Potency entry was “inactive”.

Regarding `O=P(O)(O)OC[C@H](O)CO`, the Potency result is “inactive”.

As to `Cn1c(O)c(N=NC(N)=S)c2ccccc21`, the Potency entry is “inactive”.

Consider `CCCC(=O)O[C@]1(C(=O)COC(=O)CC)[C@@H](C)C[C@H]2[C@@H]3CCC4=CC(=O)C=C[C@]4(C)[C@@]3(F)[C@@H](O)C[C@@]21C`, for which the Potency entry was “inactive”.

As for `CO[C@H]1C[C@H](O[C@H]2[C@H](C)[C@@H](O[C@@H]3O[C@H](C)C[C@H](N(C)C)[C@H]3OC(C)=O)[C@@H](C)C[C@]3(CO3)C(=O)[C@H](C)[C@@H](OC(C)=O)[C@@H](C)[C@@H](C)OC(=O)[C@@H]2C)O[C@@H](C)[C@@H]1OC(C)=O`, the Potency result was “inactive”.

As to `CCN(CC)c1ccc(C(=C2C=CC(=[N+](CC)CC)C=C2)c2ccccc2)cc1`, the Potency entry was “inactive”.

For the compound `CC(=O)O[C@H]1C[C@@H]2CC[C@@H]3[C@H](CC[C@@]4(C)[C@H]3C[C@H](N3CC[N+](C)(C)CC3)[C@@H]4OC(C)=O)[C@@]2(C)C[C@@H]1N1CC[N+](C)(C)CC1`, the Potency entry is “inactive”.

Regarding `COc1cc(-c2ccc(-[n+]3nc(-c4ccccc4)nn3-c3ccc([N+](=O)[O-])cc3)c(OC)c2)ccc1-[n+]1nc(-c2ccccc2)nn1-c1ccc([N+](=O)[O-])cc1`, the Potency result is “inactive”.
